Molecules are shown by their SMILES. A number with no mark means an inactive call.

Holding throughout (assay): log2 ratio of Biotin-Ahx-Ub-VS probe labelling (fragment/DMSO); higher = less target engagement (more negative = stronger competition), active = hit call of the paper (q ≤ 0.05, log2 ratio ≤ -1)
Holding throughout (details): compound concentration: 200 uM; treatment time: 3 h

One assay has as its target T1, OTUD6B (UniProt Q8N6M0).
T1 sequence (whole entry): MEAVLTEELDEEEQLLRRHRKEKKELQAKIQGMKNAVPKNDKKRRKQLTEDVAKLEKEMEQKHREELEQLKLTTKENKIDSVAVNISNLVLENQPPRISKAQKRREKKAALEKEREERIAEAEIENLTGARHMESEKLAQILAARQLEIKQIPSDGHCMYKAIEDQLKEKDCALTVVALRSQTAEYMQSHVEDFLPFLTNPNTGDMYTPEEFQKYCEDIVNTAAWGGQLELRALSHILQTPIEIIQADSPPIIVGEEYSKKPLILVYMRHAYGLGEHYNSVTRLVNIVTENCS
The method, boiled down:
(§1)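 Labelled DUBs were enriched with NeutrAvidin, digested with LysC and trypsin, and run by diaPASEF LC-MS/MS. The labelling used Biotin-Ahx-Ub-VS at 0.5 µM final for 1 h on HEK293T lysate (495 µg per sample) previously treated in triplicate with fragment at 200 µM or vehicle for 3 h. Values are average log2 fragment/vehicle ratios by unpaired t-test on global-median-normalised Spectronaut quantities of proteins with ≥2 unique peptides.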

The next assay deals with T2, OTUD7B (UniProt Q6GQQ9).
T2 sequence (whole entry): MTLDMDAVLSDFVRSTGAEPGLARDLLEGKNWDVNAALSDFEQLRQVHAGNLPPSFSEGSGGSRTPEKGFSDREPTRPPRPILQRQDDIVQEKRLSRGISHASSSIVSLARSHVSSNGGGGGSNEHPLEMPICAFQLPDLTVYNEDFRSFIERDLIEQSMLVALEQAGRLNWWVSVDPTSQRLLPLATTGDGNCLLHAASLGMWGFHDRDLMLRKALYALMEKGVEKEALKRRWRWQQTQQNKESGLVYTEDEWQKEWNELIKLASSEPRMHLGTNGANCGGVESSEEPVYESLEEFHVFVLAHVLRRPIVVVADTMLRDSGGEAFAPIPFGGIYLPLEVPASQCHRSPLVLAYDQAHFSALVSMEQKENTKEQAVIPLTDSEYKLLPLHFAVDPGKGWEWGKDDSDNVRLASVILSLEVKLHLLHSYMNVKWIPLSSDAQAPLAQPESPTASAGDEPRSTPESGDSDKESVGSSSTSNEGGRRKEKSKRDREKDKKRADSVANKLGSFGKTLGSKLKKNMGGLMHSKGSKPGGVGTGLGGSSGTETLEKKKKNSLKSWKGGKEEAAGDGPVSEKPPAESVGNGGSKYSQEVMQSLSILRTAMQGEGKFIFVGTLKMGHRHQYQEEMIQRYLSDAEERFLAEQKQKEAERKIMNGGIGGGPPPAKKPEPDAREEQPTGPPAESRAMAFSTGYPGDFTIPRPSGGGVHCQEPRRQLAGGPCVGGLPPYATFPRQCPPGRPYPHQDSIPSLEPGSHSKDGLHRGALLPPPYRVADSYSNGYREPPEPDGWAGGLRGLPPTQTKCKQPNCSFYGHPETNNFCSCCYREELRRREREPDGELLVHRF
Summed up:
as §1

The target in a further assay is PRPF8 (UniProt Q6P2Q9). Summed up: as §1
For the next assay, the target named is T3, PSMD7 (UniProt P51665).
T3 sequence (whole entry): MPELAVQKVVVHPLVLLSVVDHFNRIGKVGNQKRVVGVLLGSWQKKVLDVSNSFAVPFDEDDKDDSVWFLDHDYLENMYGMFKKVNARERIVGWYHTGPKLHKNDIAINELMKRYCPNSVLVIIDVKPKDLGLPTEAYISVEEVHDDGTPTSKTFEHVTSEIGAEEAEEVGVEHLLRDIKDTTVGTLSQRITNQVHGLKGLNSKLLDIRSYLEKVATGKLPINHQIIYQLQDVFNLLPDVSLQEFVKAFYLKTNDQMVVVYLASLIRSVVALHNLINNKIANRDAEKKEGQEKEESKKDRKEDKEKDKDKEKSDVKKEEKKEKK
The method, boiled down:
as §1

The target of the next assay is UCHL1 (UniProt P09936). The method, boiled down:
as §1

The target of another assay is T4, UCHL3 (UniProt P15374).
T4 sequence (whole entry): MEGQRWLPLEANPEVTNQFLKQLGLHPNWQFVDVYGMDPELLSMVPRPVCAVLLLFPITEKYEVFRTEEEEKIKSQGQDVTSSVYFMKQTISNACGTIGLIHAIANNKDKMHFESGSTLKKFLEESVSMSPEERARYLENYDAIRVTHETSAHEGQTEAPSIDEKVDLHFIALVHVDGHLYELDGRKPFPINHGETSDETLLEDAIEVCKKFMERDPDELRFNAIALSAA
Summed up: as §1

The next assay addresses T5, UCHL5 (UniProt Q9Y5K5).
T5 sequence (whole entry): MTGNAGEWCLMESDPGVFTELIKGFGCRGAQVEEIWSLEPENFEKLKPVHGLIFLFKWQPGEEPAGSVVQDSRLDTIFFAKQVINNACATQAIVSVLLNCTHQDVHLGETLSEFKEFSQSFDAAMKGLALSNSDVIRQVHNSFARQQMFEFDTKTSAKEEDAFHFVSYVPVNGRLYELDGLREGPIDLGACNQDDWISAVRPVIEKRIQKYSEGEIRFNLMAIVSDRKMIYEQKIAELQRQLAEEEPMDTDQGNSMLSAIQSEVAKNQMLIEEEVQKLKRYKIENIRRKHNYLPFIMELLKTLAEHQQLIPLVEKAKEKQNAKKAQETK
Summed up: as §1

A further assay deals with USP10 (UniProt Q14694). Summed up: as §1
For a further assay, the target named is T6, USP15 (UniProt Q9Y4E8).
T6 sequence (whole entry): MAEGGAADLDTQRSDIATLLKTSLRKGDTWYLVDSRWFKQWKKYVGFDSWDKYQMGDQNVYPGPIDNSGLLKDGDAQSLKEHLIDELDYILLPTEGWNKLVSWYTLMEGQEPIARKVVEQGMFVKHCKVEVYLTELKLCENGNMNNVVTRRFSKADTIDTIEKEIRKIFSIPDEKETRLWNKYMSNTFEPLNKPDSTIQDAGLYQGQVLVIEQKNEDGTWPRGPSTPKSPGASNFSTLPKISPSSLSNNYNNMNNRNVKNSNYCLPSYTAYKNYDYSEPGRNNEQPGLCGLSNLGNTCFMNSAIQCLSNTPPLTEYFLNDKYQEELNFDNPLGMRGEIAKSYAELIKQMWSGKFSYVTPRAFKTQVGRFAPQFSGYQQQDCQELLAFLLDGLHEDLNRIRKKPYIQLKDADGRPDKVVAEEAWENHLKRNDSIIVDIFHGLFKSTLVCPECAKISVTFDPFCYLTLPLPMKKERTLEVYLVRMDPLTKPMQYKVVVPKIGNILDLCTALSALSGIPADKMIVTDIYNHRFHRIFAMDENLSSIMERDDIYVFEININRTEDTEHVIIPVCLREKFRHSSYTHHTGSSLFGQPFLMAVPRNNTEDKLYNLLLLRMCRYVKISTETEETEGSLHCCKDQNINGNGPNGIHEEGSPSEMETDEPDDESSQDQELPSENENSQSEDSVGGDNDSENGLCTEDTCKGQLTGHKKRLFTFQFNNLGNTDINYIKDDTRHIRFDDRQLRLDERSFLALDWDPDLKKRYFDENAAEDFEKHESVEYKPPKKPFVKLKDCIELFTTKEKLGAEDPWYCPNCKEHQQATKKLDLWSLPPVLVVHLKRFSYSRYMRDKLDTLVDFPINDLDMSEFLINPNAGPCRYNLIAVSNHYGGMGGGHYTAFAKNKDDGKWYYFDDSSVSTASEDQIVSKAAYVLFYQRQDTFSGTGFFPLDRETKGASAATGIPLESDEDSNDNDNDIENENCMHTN
Summed up:
as §1

Sequence of USP10 (Q14694 whole entry): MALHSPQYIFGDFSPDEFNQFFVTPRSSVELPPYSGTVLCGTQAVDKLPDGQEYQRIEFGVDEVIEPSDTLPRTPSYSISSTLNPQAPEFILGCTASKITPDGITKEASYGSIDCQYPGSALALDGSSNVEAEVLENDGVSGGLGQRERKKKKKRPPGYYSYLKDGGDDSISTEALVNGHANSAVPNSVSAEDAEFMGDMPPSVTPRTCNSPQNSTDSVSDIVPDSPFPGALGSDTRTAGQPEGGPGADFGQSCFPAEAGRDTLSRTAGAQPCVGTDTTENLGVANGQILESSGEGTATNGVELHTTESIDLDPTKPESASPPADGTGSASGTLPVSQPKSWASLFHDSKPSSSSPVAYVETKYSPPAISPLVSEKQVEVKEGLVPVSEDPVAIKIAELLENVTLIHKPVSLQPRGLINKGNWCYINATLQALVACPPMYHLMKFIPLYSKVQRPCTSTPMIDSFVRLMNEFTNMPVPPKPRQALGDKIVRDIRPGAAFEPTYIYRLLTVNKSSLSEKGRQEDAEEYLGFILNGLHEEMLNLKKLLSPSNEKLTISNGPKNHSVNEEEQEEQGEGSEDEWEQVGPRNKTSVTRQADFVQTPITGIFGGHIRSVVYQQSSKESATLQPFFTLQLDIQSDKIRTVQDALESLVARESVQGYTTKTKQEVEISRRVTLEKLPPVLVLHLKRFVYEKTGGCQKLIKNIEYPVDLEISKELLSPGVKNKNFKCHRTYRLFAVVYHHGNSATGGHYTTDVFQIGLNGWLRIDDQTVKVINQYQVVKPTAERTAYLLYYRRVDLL
Sequence of UCHL1 (P09936 whole entry, looked up): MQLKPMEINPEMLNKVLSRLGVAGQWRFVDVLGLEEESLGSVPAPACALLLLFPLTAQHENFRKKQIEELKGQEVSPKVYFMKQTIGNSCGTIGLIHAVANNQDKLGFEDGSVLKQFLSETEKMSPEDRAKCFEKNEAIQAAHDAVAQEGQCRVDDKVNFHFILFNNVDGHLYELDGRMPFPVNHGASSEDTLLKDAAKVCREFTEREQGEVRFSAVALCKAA

For `O=C(CCl)N1CCCC1c1ccsc1` (centres undefined), the “log2 ratio of Biotin-Ahx-Ub-VS probe labelling” value with OTUD6B is -0.452; in the assay with OTUD7B it was -0.521; with PRPF8, 0.0505; with PSMD7 it was -0.39; with UCHL1 it was -1.81 (active); with UCHL3 it was -0.121. Further, the “log2 ratio of Biotin-Ahx-Ub-VS probe labelling” value in the assay with UCHL5 was -0.228; with USP10, -0.161; with USP15, -0.548.

(Values after the supplement of paper PMC11732987, “Enantioselective OTUD7B fragment discovery through chemoproteomics screening and high-throughput optimisation” (Communications Chemistry, 2025).)
